Data: PubChem BioAssay
Where “and” joins values, the source holds several entries; their conditions need not be identical. Equal values may be shown once.

Columns and labels:
[1] = tested on: Botulinum neurotoxin type F light chain protease (Clostridium botulinum); experiment: Clostridium botulinum type F light chain protease inhibitors, microsphere substrate cleavage, validation (AID 588459); settings: multiplex microsphere protease substrate cleavage assay, flow cytometry; at 10 µM; stronger effect = higher value
[2] = molecular target: Botulinum neurotoxin type A (Clostridium botulinum) (UniProt P0DPI0); experiment: BoNT/A light chain protease inhibitors, biochemical, multiplex microsphere flow cytometry, validation set (AID 588460); settings: at 10 µM, stronger effect = higher value
[3] = molecular target: Lethal factor (Bacillus anthracis) (UniProt P15917); experiment: Bacillus anthracis lethal factor inhibition, microsphere flow cytometry protease assay, validation at 10 µM (AID 588461); settings: multiplex microsphere protease cleavage assay, stronger effect = higher value

Measured: inhibition

COc1ccc(-c2[nH]ncc2CN(C)C(C)c2ccon2)c(OC)c1 (configuration not stated)
inactive: [1] 1.9% | [2] 1.4% | [3] 0%

NC(=O)OCC(COC(N)=O)c1ccccc1
inactive: [1] -1% | [2] -1.7% | [3] -2.1%

COc1ccc(Br)cc1C(=O)Nc1ccc(C(=O)O)cc1
inactive: [1] 1% | [2] 1% | [3] -2.2%

COc1cc(SC)ccc1C(=O)NC(C)C
inactive: [1] 2.9% | [2] 2.2% | [3] 0.8%

C[n+]1ccccc1/C=N/O
inactive: [1] 2.2% and 2.6% | [2] 0.3% and 1.2% | [3] -1.8% and -6.4%

COc1cc(CNc2nnnn2C)ccc1OCc1ccc(F)cc1Cl
inactive: [1] -4.9% | [2] -0.5% | [3] -1.3%

CC(C)Oc1ccc(C(CC(=O)O)c2ccc(F)cc2)cc1 (configuration not stated)
inactive: [1] 5.2% | [2] 2% | [3] 0.9%

CC(=O)N1CCN2C(=O)C1CCCC(=O)c1cc(C(C)C)ccc12 (configuration not stated)
inactive: [1] -1.6% | [2] -1.6% | [3] -5.3%

COC(=O)c1cc(COc2ccc3ccc(=O)oc3c2)c(C)o1
inactive: [1] -0.4% | [2] -1.4% | [3] 1%

COc1ccc2oc(=O)c(C(=O)N3CCN(c4ccccc4)CC3)cc2c1
inactive: [1] -1% | [2] 0.2% | [3] 1.6%

CCn1cc(CN2N=C(C)CC2c2ccccc2)c(C)n1 (configuration not stated)
inactive: [1] -0.5% | [2] 0% | [3] -2.2%

CCn1cc(C(=O)O)c(=O)c2cnc(N3CCNCC3)nc21
inactive: [1] 0.1% | [2] 1% | [3] -7.3%

Cc1nc(C)c(C)nc1C
inactive: [1] -1.1% | [2] -0.9% | [3] -9.1%

COc1ccc(S(=O)(=O)N2CCN(C(=O)COc3ccc4c(C)cc(=O)oc4c3)CC2)cc1
inactive: [1] 2.4% | [2] 0.1% | [3] -0.8%

Brc1c(NC2=NCCN2)ccc2nccnc12
inactive: [1] -5.6% | [2] -0.8% | [3] -2.9%

COc1cc2c(cc1NCc1ccc3c(c1)OCO3)oc1ccccc12
inactive: [1] -2.5% | [2] -0.9% | [3] -15.7%

CSCCC1NC2(C(=O)Nc3ccc(Cl)cc32)[C@@H]2C(=O)N(C3CCCC3)C(=O)[C@H]12 (some centres not stated)
inactive: [1] 0.8% | [2] -1.4% | [3] -11.2%

O=C(O)/C=C/c1cnc[nH]1
inactive: [1] 1.9% | [2] -0.2% | [3] -0.5%

Cc1cccc(N2C(=O)C3C(c4ccccc4)OC4(C(=O)c5ccccc5C4=O)C3C2=O)c1 (configuration not stated)
inactive: [1] 4.6% | [2] 1% | [3] -3.5%

CC(C)CC1c2[nH]c3ccccc3c2CCN1C(=O)CCC(=O)N(C)C (configuration not stated)
inactive: [1] 1.9% | [2] -0.3% | [3] 2.9%

O=C(c1ccco1)N(CCC(c1ccccc1)c1ccco1)Cc1ccco1 (configuration not stated)
inactive: [1] -0.1% | [2] -0.1% | [3] 3.5%

COC(=O)C1=NN(C(=O)c2cccc(Br)c2)C(O)(c2ccc(Cl)cc2)C1 (configuration not stated)
inactive: [1] 3.1% | [2] -0.5% | [3] 1.2%

COC(=O)c1ccc(-c2ncc(-c3cccc4ccccc34)o2)cc1
inactive: [1] -1.4% | [2] -1.3% | [3] 4.9%

COc1ccc(CCNC(=O)C(=O)Nc2ccc3c(c2)OCO3)cc1OC
inactive: [1] 1.8% | [2] -0.8% | [3] -0.3%

Cc1oc(/C=N/NC(=O)CC2(C)OCCO2)cc1Br
inactive: [1] 3.9% | [2] 0.6% | [3] 3.2%

COc1ccc(C2N3CC4(C)CN2CC(C)(C3)C4)cc1OC (configuration not stated)
inactive: [1] -0.3% | [2] -1.6% | [3] -4.9%

COc1ccc(C(=O)/C=C2/c3ccccc3CC(C)(C)N2C)cc1
inactive: [1] -2.7% | [2] -1.8% | [3] -1.2%

COc1ccc2[nH]c(C)c(CN3CCC(C)CC3)c(=O)c2c1
inactive: [1] -0.8% | [2] 0.1% | [3] -5.9%

CC(C)(C)c1csc(N/N=C/c2cccnc2)n1
inactive: [1] -3.3% | [2] 0.5% | [3] 0.6%
